# Test results published in PubChem BioAssay AID1159580 (chemical genetic matrix, 2015).
# Among all 5,500 compounds or so, about 2,000 (36%) were called active. Roughly 18% stayed inconclusive and do not appear here. Some of the results follow. Values without a mark were called inactive. Cut-off read from the data, not from the text of the source: active = normalized growth mostly below about 0.91 (no sharp cut-off); inconclusive = no clear call, values can overlap the other calls; inactive = mostly above about 0.92.
# Assay: chemical genetic growth profiling, strain panel (AID 1159580);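 note: tested at 20 µM; growth read once vehicle control cultures reached saturation at 30 °C; 1 = growth at the plate median or of vehicle wells; lower values mean less growth of the strain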
# Details: growth OD
# [1] = S. cerevisiae deletion strains, locus YAL013W, strain DEP1, hits give low values
# [2] = S. cerevisiae deletion strains, locus YBR229C, strain ROT2, hits give low values
# [3] = S. cerevisiae deletion strains, locus YDL101C, strain DUN1, hits give low values
# [4] = S. cerevisiae deletion strains, locus YDR150W, strain NUM1, hits give low values
# [5] = S. cerevisiae deletion strains, locus YEL061C, strain CIN8, hits give low values
# [6] = S. cerevisiae deletion strains, locus YGR078C, strain PAC10, hits give low values
# [7] = S. cerevisiae deletion strains, locus YHR030C, strain SLT2, hits give low values
# [8] = S. cerevisiae deletion strains, locus YHR087W, strain rtc3, hits give low values
# [9] = S. cerevisiae deletion strains, locus YJL187C, strain SWE1, hits give low values
# [10] = S. cerevisiae deletion strains, locus YJR043C, strain POL32, hits give low values
# [11] = S. cerevisiae deletion strains, locus YJR075W, strain HOC1, hits give low values
# [12] = S. cerevisiae deletion strains, locus YLR039C, strain RIC1, hits give low values
# [13] = S. cerevisiae deletion strains, locus YLR058C, strain SHM2 (second series), hits give low values
# [14] = S. cerevisiae deletion strains, locus YLR085C, strain ARP6, hits give low values
# [15] = S. cerevisiae deletion strains, locus YLR262C, strain YPT6, hits give low values
# [16] = S. cerevisiae deletion strains, locus YML094W, strain GIM5, hits give low values
# [17] = S. cerevisiae deletion strains, locus YMR219W, strain ESC1, hits give low values
# [18] = S. cerevisiae deletion strains, locus YMR263W, strain SAP30, hits give low values
# [19] = S. cerevisiae deletion strains, locus YMR307W, strain GAS1, hits give low values
# [20] = S. cerevisiae deletion strains, locus YNL153C, strain GIM3, hits give low values
# [21] = S. cerevisiae deletion strains, locus YNL298W, strain CLA4 (second series), hits give low values
# [22] = S. cerevisiae deletion strains, locus YNL322C, strain KRE1, hits give low values
# [23] = S. cerevisiae deletion strains, locus YNR030W, strain Alg12, hits give low values
# [24] = S. cerevisiae deletion strains, locus YPL055C, strain LGE1, hits give low values
# [25] = S. cerevisiae deletion strains, locus YPL241C, strain CIN2, hits give low values
# [26] = S. cerevisiae deletion strains, locus YPR135W, strain CTF4, hits give low values
smiles,measurement,setting,value
CC(C)(CC(=O)O)CC(=O)Nc1cc(C(F)(F)F)cc(C(F)(F)F)c1,normalized growth,[1],0.997
same,normalized growth,[2],1.01
same,normalized growth,"S. cerevisiae deletion strains, locus YCL061C, strain MRC1, hits give low values",1.03
same,normalized growth,[3],0.997
same,normalized growth,"S. cerevisiae deletion strains, locus YDL134C, strain PPH21, hits give low values",0.999
same,normalized growth,[4],0.993
same,normalized growth,[5],0.998
same,normalized growth,[6],1.01
same,normalized growth,"S. cerevisiae deletion strains, locus YGR229C, strain SMI1, hits give low values",1
same,normalized growth,[7],1.01
same,normalized growth,[8],1
same,normalized growth,[9],1
same,normalized growth,[10],0.997
same,normalized growth,[11],0.997
same,normalized growth,[12],1.03
same,normalized growth,[13],1.01
same,normalized growth,[14],1.03
same,normalized growth,[15],1.02
same,normalized growth,[16],0.969
same,normalized growth,[17],1.01
same,normalized growth,[18],1.05
same,normalized growth,[19],0.967
same,normalized growth,[20],1.01
same,normalized growth,[21],1.01
same,normalized growth,[22],0.973
same,normalized growth,[23],0.537 (active)
same,normalized growth,"S. cerevisiae deletion strains, locus YOL006C, strain TOP1, hits give low values",0.964
same,normalized growth,[24],1.01
same,normalized growth,[25],0.639 (active)
same,normalized growth,[26],1.06
O=C(Nc1cc(C(F)(F)F)cc(C(F)(F)F)c1)C(c1ccccc1)C1CCCC1 (configuration not stated),normalized growth,[1],1.02
same,normalized growth,[2],1.01
same,normalized growth,[3],1.02
same,normalized growth,[4],1.02
same,normalized growth,[5],0.969
same,normalized growth,[6],1.03
same,normalized growth,[7],1.06
same,normalized growth,[8],1
same,normalized growth,[9],1.02
same,normalized growth,[10],1.01
same,normalized growth,[11],1.03
same,normalized growth,[12],1.04
same,normalized growth,[13],1
same,normalized growth,[14],1.01
same,normalized growth,[15],0.998
same,normalized growth,[16],1.02
same,normalized growth,[17],1
same,normalized growth,[18],1.02
same,normalized growth,[19],1.04
same,normalized growth,[20],1.01
same,normalized growth,[21],1.03
same,normalized growth,[22],1.01
same,normalized growth,[23],1.01
same,normalized growth,[24],1.03
same,normalized growth,[25],1.03
same,normalized growth,[26],1.01
same,normalized growth,"S. cerevisiae strains, strain wild type, hits give low values",1
